Data from PubChem BioAssay (NCI).
About 83,000 compounds went through this panel and 20% of them were active in at least one assay; those are over-represented in the sample as a whole.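 Negative percent growth values reflect cell death: -40 means 40% of the cells present at the start died, and -100 means all died.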 Active and inactive are the calls of the source. Rule for the calls: active = growth percent below 10; inactive = the rest.

Legend:
Assay in all cases: NCI-60 one-dose screen, 48 h (100 = growth as untreated, 0 = no growth, -100 = all killed)
Settings in all cases: 10 µM
[1] = tested on: NCI-H23 lung
[2] = tested on: NCI-H226 lung
[3] = tested on: NCI-H322M lung
[4] = tested on: HOP-62 NSCLC
[5] = tested on: NCI-H460 lung
[6] = tested on: HOP-92 NSCLC
[7] = tested on: NCI-H522 lung
[8] = tested on: A549/ATCC NSCLC
[9] = tested on: 786-0 renal
[10] = tested on: COLO 205 colon

Row | SMILES | growth [1] | growth [2] | growth [3] | growth [4] | growth [5] | growth [6] | growth [7] | growth [8] | growth [9] | growth [10]
1 | CCC(OC(=O)CC(C)C)c1ccccc1 (stereo not given) | 98.8% (inactive) | 89.4% (inactive) | 93.3% (inactive) | 96.3% (inactive) | 105% (inactive) | 92.8% (inactive) | 71.8% (inactive) | 80.6% (inactive) | 95.2% (inactive) | 107% (inactive)
2 | c1ccc(CNc2nc(Nc3ccc(-c4nc5ccccc5[nH]4)cc3)c3cn[nH]c3n2)cc1 | 14.5% (inactive) | 39.6% (inactive) | 28.6% (inactive) | -17.4% (active) | 4.06% (active) | 14.7% (inactive) | -45.7% (active) | 4.29% (active) | -78.4% (active) | -60.1% (active)
3 | CC1(C)CCc2cc(-c3ccn(S(=O)(=O)c4ccc(Cl)cc4)n3)ccc2O1 | 65.5% (inactive) | 74.4% (inactive) | 94.2% (inactive) | 92.9% (inactive) | 73.8% (inactive) | 8% (active) | 66.2% (inactive) | 67.4% (inactive) | 71.4% (inactive) | 117% (inactive)
4 | COc1cc(C)c2sc3ccccc3c(=O)c2c1NCCN(C)C | 76.3% (inactive) | 74% (inactive) | 90.6% (inactive) | 67.7% (inactive) | 22.2% (inactive) | 19.1% (inactive) | 80.1% (inactive) | 28.8% (inactive) | 65.9% (inactive) | 16.1% (inactive)
5 | Cn1c([N+](=O)[O-])cnc1/C=C1\Oc2ccc(Br)cc2C1=O | -9.69% (active) | -38.1% (active) | -10.5% (active) | -23.7% (active) | -35% (active) | -32% (active) | -49.4% (active) | -24.8% (active) | -52.9% (active) | -42.1% (active)
6 | Cc1ccc(-n2c(-c3cc4c([nH]c5ccccc54)c(-c4cccc(O)c4)n3)n[nH]c2=S)cc1 | 22.9% (inactive) | -27.1% (active) | -2.32% (active) | -24% (active) | 4.05% (active) | 34.3% (inactive) | -39.9% (active) | 2.93% (active) | 10.8% (inactive) | 17.8% (inactive)
7 | COc1cc2ccnc(C=O)c2cc1OC | 83.5% (inactive) | 101% (inactive) | 87.5% (inactive) | 89.7% (inactive) | 107% (inactive) | 51.2% (inactive) | 68.4% (inactive) | 101% (inactive) | 99.9% (inactive) | 92.9% (inactive)
8 | C[N+]1=C(/C=C/c2ccc(I)cc2)C(C)(C)c2ccccc21 | 82% (inactive) | 104% (inactive) | 89.1% (inactive) | 108% (inactive) | 103% (inactive) | 65% (inactive) | 68.8% (inactive) | 109% (inactive) | 97.4% (inactive) | 95% (inactive)
9 | CC(=O)Nc1nc(C)c(C(=O)NNC=O)s1 | 97.4% (inactive) | 92.7% (inactive) | 155% (inactive) | 111% (inactive) | 105% (inactive) | 67.2% (inactive) | 99.5% (inactive) | 107% (inactive) | 118% (inactive) | 128% (inactive)
